High-throughput results as filed in PubChem BioAssay.
HCMV antiviral: inhibitors of human cytomegalovirus; activity change, negative = inhibition, % at 57.5 µM; 410,000 tested, 4.5% active; AID 1259415; HFF cells, HCMV-luciferase reporter, 72 h; active compounds read low; in the data active = activity change below about -60%; inconclusive = no clear call, values can overlap the other calls; inactive = above about -39%
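Two compound doses tested in HFFs infected with HCMV-luciferase, MOI 1 PFU/cell, 72 h at 37C. Lysate luminescence read with OneGlo; data normalized against buffer-only and 10uM Salinomycin inhibitor controls.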
HCV inhibitor: blocks hepatitis C virus. Potency, µM (doses to about 41.8 µM), usual class: inhibitors. 340,000 tested, 3.4% active. Huh7.5.1 HCVcc-Cre infection, luciferase reporter, 44 h. AID 651820; active = well fitted inhibition curve with a large enough effect; inconclusive = small, poorly fitted or top-dose-only effect, or another doubt; inactive = no such curve, though single readings can be large or run the other way
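Antiviral activity was scored by luciferase reporter output from cells infected with HCVcc-Cre (~0.5 moi) in presence of compound, 44 h infection period, cells seeded 1,000/well 4 h prior.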
FMDV antiviral: blocks foot and mouth disease virus; Potency, µM (doses to about 57.9 µM), actives largely listed as inhibitors; 410,000 tested, 1.2% active; AID 1159524; FMDV antiviral cell-based qHTS; calls by dose curve; tested in HEK293T cells; also: read-out not given here; nearly all actives have a fitted effect of over 45% in size
LASV entry inh: Lassa virus entry inhibition | Lassa virus pseudotype entry inhibition, cell reporter | Potency, µM (series often up to 37.9 µM), hits mostly inhibitors | 300,000 tested, 1.2% active | AID 540256; calls by dose curve; tested in HEK293 cells; also: nearly all actives have a fitted effect of over 50% in size
MARV entry inh: inhibitors of Marburg virus binding or cell entry. Marburg virus pseudotyped entry inhibition, cell reporter. 300,000 tested, 1.8% active. AID 540276. Potency, µM (highest dose often 37.8 µM), usual class: inhibitors; calls by dose curve; tested in HEK293 cells
Each line names hits and unclear results; the compound was inactive in the other large screens; ! = not confirmed by another sample. Only some compounds are listed: those with a hit (about 7.9% of all), similar ones and a draw of the others.

CC[C@]12CCCN3CCc4c(n(c5ccccc45)C(=O)C1)[C@@H]32	HCV inhibitor 6.31µM (no result: LASV entry inh, MARV entry inh)
COc1ccc(-c2noc(CNC(=O)c3ccccc3Br)n2)cc1	HCMV antiviral -62.9 (no result: HCV inhibitor)
Nc1c2c(nc3ccccc13)CCN(Cc1ccccc1)C2	HCV inhibitor inconclusive (no result: LASV entry inh, MARV entry inh)
CC(C)CCn1nnc2sc(-c3ccccc3)cc2c1=O	LASV entry inh inconclusive, MARV entry inh inconclusive (no result: HCV inhibitor)
COc1ccc(Cl)cc1N1CC(C(=O)Nc2nccs2)CC1=O (stereo unspecified)	HCMV antiviral -67, HCV inhibitor inconclusive, LASV entry inh inconclusive, MARV entry inh inconclusive
CCN1CCC(NC(=O)Nc2cc(Cl)ccc2OC)CC1	MARV entry inh 7.08µM
CCN1CCN(C(c2ccc(C(F)(F)F)cc2)c2ccc3cccnc3c2O)CC1 (stereo unspecified)	HCMV antiviral -84.8, HCV inhibitor 7.08µM, FMDV antiviral inconclusive, LASV entry inh inconclusive, MARV entry inh inconclusive
O=C(Nc1ccc(CN2CCOCC2)cc1)c1ccccc1F	none
CC(C)C(NS(=O)(=O)c1cccc2cccnc12)C(=O)Nc1ccc(OC(F)(F)F)cc1 (stereo unspecified)	none (no result: HCV inhibitor, MARV entry inh)
CCOc1ccc(S(=O)(=O)Nc2ccc(C(=O)N(CC)CC(=O)NCc3cccs3)cc2)cc1	HCMV antiviral -72.2 (no result: HCV inhibitor, LASV entry inh, MARV entry inh)
O=S(=O)(c1ccc(Cl)cc1)N1CCN(Cc2ccc(O)c3ncccc23)CC1	HCMV antiviral -97.9, HCV inhibitor inconclusive, LASV entry inh inconclusive, MARV entry inh 12.6µM
CCCOC(=O)c1ccc(NC(=O)CSC2=Nc3ccccc3C3CC=NN23)cc1 (stereo unspecified)	none
CN1CCN(CCCCOc2ccccc2C=O)CC1	HCV inhibitor 10µM, LASV entry inh inconclusive, MARV entry inh inconclusive
O=C(COc1ccccc1Cl)Nc1nc2c(s1)CCCC2	LASV entry inh inconclusive, MARV entry inh inconclusive (no result: HCV inhibitor)
CC1(C)N=C(N)N=C(N)N1c1ccc(Oc2ccc(Cl)cc2)c(Cl)c1	HCMV antiviral -100, HCV inhibitor inconclusive, LASV entry inh inconclusive, MARV entry inh inconclusive
Cc1ccc(NC(=O)Cn2c(=O)ccc3cc(S(=O)(=O)N4CCC(C)CC4)ccc32)c(C)c1	LASV entry inh inconclusive (no result: HCV inhibitor, MARV entry inh)
Cc1cc(NC(=O)CSc2nccn2-c2cccc(C)c2C)no1	HCV inhibitor 11µM, LASV entry inh inconclusive, MARV entry inh inconclusive
COc1ccc(Nc2nccc3c2cc(-c2ccccc2OC)n3C)cc1OC	HCMV antiviral -90 (no result: HCV inhibitor, FMDV antiviral, LASV entry inh, MARV entry inh)
CC(C)Sc1cc(N2CCOCC2)nc(-c2ccccc2)n1	HCMV antiviral inconclusive, HCV inhibitor 13µM, FMDV antiviral inconclusive
CC[C@]12c3[nH]c4ccc(Cl)cc4c3CCN1C(=O)[C@@H](CC(=O)NCC13CC4CC(CC(C4)C1)C3)C[C@@H]2C(=O)N1CCN(C(=O)C2CC2)CC1	HCV inhibitor inconclusive, FMDV antiviral inconclusive (no result: LASV entry inh, MARV entry inh)
COc1ccc(NC(=O)C2Cc3c(-c4cccc(C(N)=O)c4)ccnc3O2)cc1OC (stereo unspecified)	none (no result: HCV inhibitor, LASV entry inh, MARV entry inh)
COCN(C#N)c1nc(N(C)C)nc(N(C)C)n1	HCV inhibitor inconclusive (no result: LASV entry inh)
NC(=S)NN=Cc1nccc2c(C(F)(F)C(F)(F)C(F)(F)F)cccc12	HCMV antiviral -98.7 (no result: HCV inhibitor, LASV entry inh, MARV entry inh)
CCOc1ccc(-c2ccc(SCC(=O)Nc3nnc(CC)s3)nn2)cc1	HCV inhibitor inconclusive, MARV entry inh inconclusive (no result: LASV entry inh)
Clc1nc(-c2ccccc2)c2ccccc2n1	none
S=C(Nc1cccc2ccccc12)NN1CCCCCC1	HCMV antiviral -63, MARV entry inh inconclusive
O=C(/C=C/c1ccc(-c2cccc([N+](=O)[O-])c2)o1)N1CCOCC1	HCMV antiviral -61.2, HCV inhibitor inconclusive, MARV entry inh inconclusive
Cc1cnn(-c2nc(-c3ccccc3)cc(-c3ccccc3)n2)c1	HCMV antiviral inconclusive, HCV inhibitor 7.9µM, MARV entry inh inconclusive
NC(=S)N/N=C/c1ccc(/C=N/NC(N)=S)cc1	none (no result: LASV entry inh, MARV entry inh)
Cc1cc(NC(=O)CSc2nnc(-c3ccccc3C)n2C)no1	none
COc1ccc(CCNC(=O)/C=C/c2ccc3ccccc3n2)cc1OC	HCMV antiviral -99.6, HCV inhibitor inconclusive, FMDV antiviral 28.2µM, MARV entry inh inconclusive (no result: LASV entry inh)
COc1ccc(CCNc2cc(C)nc3c(-c4ccccc4OC)cnn23)cc1OC	HCV inhibitor 12.6µM, MARV entry inh 11.2µM (no result: HCMV antiviral)
Cc1ccc(-c2nn(-c3ccccc3)cc2C2CC(c3ccccc3)=NN2C(=O)CCC(=O)O)cc1 (stereo unspecified)	LASV entry inh inconclusive
COC(=O)c1ccc(N2CCN(C)CC2)c(NC(=O)c2sc3ccccc3c2Cl)c1	HCMV antiviral -98.4, HCV inhibitor inconclusive
Cc1cccc(-c2cccc(NC(=O)C3CCCN(C(=O)c4ocnc4C)C3)c2)c1 (stereo unspecified)	HCV inhibitor inconclusive, LASV entry inh 3.55µM, MARV entry inh inconclusive
CC1=Nc2cc(C(=O)NCCCN3CCOCC3)ccc2Sc2c(C)ccc(C)c21	HCMV antiviral -68.5, HCV inhibitor inconclusive, LASV entry inh inconclusive, MARV entry inh inconclusive
CC(C)(C)NC(=O)c1cccc(NC(=O)c2ccc3c(c2)C(=O)N(C(C)(C)C)C3=O)c1	HCV inhibitor inconclusive, FMDV antiviral 25.1µM, LASV entry inh inconclusive, MARV entry inh inconclusive
O=C(c1cc(COc2cccc(C(F)(F)F)c2)on1)N1C[C@H]2CC[C@H]1C2	MARV entry inh inconclusive
CC(=O)c1ccc2c3c(cc(C)c2c1)CCCC3	HCMV antiviral -66.2, HCV inhibitor 11.2µM
NC(=O)C1CCCN(C(=O)Nc2cccc3ccccc23)C1 (stereo unspecified)	HCMV antiviral -64
COCC(C)n1c(C)cc(C(=O)COc2ccc(N(C)S(=O)(=O)c3ccc(NC(C)=O)cc3)cc2)c1C (stereo unspecified)	HCV inhibitor inconclusive, LASV entry inh inconclusive, MARV entry inh inconclusive
CC1(C)CC(N2CCN(c3ccccc3)CC2)=CC(=[N+]2CCCC2)C1	HCMV antiviral -98, HCV inhibitor inconclusive, LASV entry inh inconclusive, MARV entry inh inconclusive (no result: FMDV antiviral)
c1ccc(C2=NOC(c3nnc(-c4ccccc4)o3)C2)cc1 (stereo unspecified)	none (no result: LASV entry inh, MARV entry inh)
CCNC(=O)COc1ccc(C=O)cc1OC	HCMV antiviral -86
COc1ccc(C2=[N+](C)CCn3cccc32)c(OC)c1	HCMV antiviral -96, FMDV antiviral inconclusive, LASV entry inh inconclusive, MARV entry inh inconclusive
O=S(=O)(NCC(c1ccco1)S(=O)(=O)c1ccccc1)c1ccccc1 (stereo unspecified)	LASV entry inh inconclusive (no result: HCV inhibitor, MARV entry inh)
COc1ccc(-c2cn3c(C)c(C(=O)N4CCN(c5ccc(F)cc5)CC4)sc3n2)cc1	none (no result: LASV entry inh)
O=C(NCc1ccc(F)cc1)c1ccc2c(=O)n3c(nc2c1)CCCCC3	none (no result: LASV entry inh, MARV entry inh)
O=C(c1ccccc1)N1N=C(c2ccccc2)CC1c1ccccc1O (stereo unspecified)	HCMV antiviral -62, LASV entry inh inconclusive
CCc1ccc(CNCCc2ccccc2F)cc1	HCMV antiviral -72, LASV entry inh inconclusive
CCOC(=O)C1(Cc2cccc(Cl)c2)CCCN(C(=O)c2cccc(C)n2)C1 (stereo unspecified)	HCV inhibitor 17.8µM, LASV entry inh inconclusive, MARV entry inh 7.08µM
COc1ccccc1N1CCN(C(=O)c2sc3nc(-c4ccc(F)cc4)cn3c2C)CC1	HCMV antiviral -61, HCV inhibitor 4.5µM (no result: LASV entry inh)
Cc1ccc(N2CC(C(=O)NC3CCCCCC3)CC2=O)cc1 (stereo unspecified)	HCMV antiviral -64 (no result: HCV inhibitor, LASV entry inh, MARV entry inh)
Oc1ccccc1N1CCN(c2ncnc3scc(-c4ccccc4)c23)CC1	HCV inhibitor inconclusive, MARV entry inh inconclusive
O=[N+]([O-])c1ccc(N2CCN(Cc3ccccc3)CC2)c2c1no[n+]2[O-]	FMDV antiviral 28µM (no result: HCV inhibitor, LASV entry inh, MARV entry inh)
